# Source: PubChem BioAssay (EPA / NIEHS)
# Inconclusive results are not listed. Activity calls are given as the source filed them. The calls were made as follows, unless noted: active = hit-call score of the fitted dose curve at least 0.9, where 1 is the maximum; inconclusive = response in the unintended direction; inactive = score below 0.9.
# What was measured:
# [1] = target: human Phosphodiesterase 4A1 (PDE4A1), PDE4A (gene 5141) (UniProt P27815); assay: NVS_ENZ_hPDE4A1: NovaScreen (NVS) Enzymatic Assay for human Phosphodiesterase 4A1 (PDE4A1) (AID 2283191)
# Procedure, shortened: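 Cell-free recombinant human PDE4A1 with fluorescent substrate; product separated by electrophoretic mobility shift, 1 h. Screened at 25 uM, then up to 50 uM in concentration-response; loss of signal fitted against DMSO.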
# [2] = target: human Phosphodiesterase 5 (PDE5), PDE5A (gene 8654) (UniProt O76074); assay: NVS_ENZ_hPDE5: NovaScreen (NVS) Enzymatic Assay for human Phosphodiesterase 5 (PDE5) (AID 2283194)
# Procedure, shortened: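 Recombinant human PDE5 with specific substrate, read 1 h after dosing by fluorescence with electrophoretic mobility-shift separation of substrate and product. Initial single-concentration duplicate screen at 25 uM, actives followed in concentration series; loss of activity versus DMSO.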
# [3] = target: Tyrosine-protein phosphatase non-receptor type 14 (Homo sapiens) (UniProt Q15678); assay: NVS_ENZ_hPTPN14: NovaScreen (NVS) Enzymatic Assay for human Protein Tyrosine Phosphatase Non-receptor Type 14 (PTPN14) (AID 2283206)
# Procedure, shortened: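 Cell-free recombinant human PTPN14 with fluorescent substrate, read 0.5 h after dosing by fluorescence and electrophoretic mobility shift separating substrate from product. Primary screen at 25 uM in duplicate; hits run to 50 uM maximum; loss of signal versus DMSO.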
# [4] = target: human SRC Proto-Oncogene, Non-receptor Tyrosine Kinase (SRC), SRC (gene 6714) (UniProt P12931); assay: NVS_ENZ_hSRC: NovaScreen (NVS) Enzymatic Assay for human SRC Proto-Oncogene, Non-receptor Tyrosine Kinase (SRC) (AID 2283223)
# Procedure, shortened: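 Cell-free kinase activity assay with fluorescent substrate, product separated by electrophoretic mobility shift, read 1 h after dosing. Duplicate single point at 25 uM, then concentration-response up to 50 uM; loss of signal versus DMSO.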
# [5] = test system: bovine Histamine 1 Receptor (H1), gene 281231; assay: NVS_GPCR_bH1: NovaScreen (NVS) G Protein-Coupled Receptor Assay for bovine Histamine 1 Receptor (H1) (AID 2283246)
# Procedure, shortened: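 Radioligand displacement on bovine cerebellar membranes, 1 h after dosing, filter-based scintillation read-out; loss of signal vs DMSO. Duplicate single-concentration screen at 25 uM, then concentration-response up to 50 uM for hits.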
# [6] = target: rat Glutamate Metabotropic Receptor 5 (MGluR5), Grm5 (gene 24418) (UniProt P31424); assay: NVS_GPCR_rmMGluR5: NovaScreen (NVS) G Protein-Coupled Receptor Assay for rat Glutamate Metabotropic Receptor 5 (MGluR5) (AID 2283307)
# Procedure, shortened: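 Rat whole-brain membrane preparation; filter-based radioligand binding read by scintillation counting, 1.5 h after dosing. Single-point screen at 25 uM in duplicate; hits over threshold (e.g. 30% inhibition) retested in concentration-response up to 50 uM; loss of signal vs DMSO.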
# [7] = target: rat Oxytocin Receptor (OXT), Oxtr (gene 25342) (UniProt P70536); assay: NVS_GPCR_rOXT: NovaScreen (NVS) G Protein-Coupled Receptor Assay for rat Oxytocin Receptor (OXT) (AID 2283330)
# Procedure, shortened: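 Radioligand displacement on rat uterine membranes, 1 h incubation, filter-based scintillation counting. Chemicals were screened in duplicate at 25 uM, and those passing threshold were retested in concentration-response up to 50 uM. Loss of binding was fitted versus DMSO.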
# [8] = target: zebrafish Estrogen Receptor (ESR1), esr1 (gene 259252) (UniProt P57717); assay: ATG_zfER1_XSP1: Attagene TRANS-FACTORIAL Multi-Species (XSP1) HepG2 Assay for zebrafish Estrogen Receptor (ESR1) (AID 2283772)
# Procedure, shortened: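 Readout: fluorescent reporter mRNA, RT-PCR plus FAM labelling, HpaI digest, capillary electrophoresis; gain-of-signal fit vs DMSO. HepG2, transient multi-reporter TRANS (NR-GAL4 chimera), 24 h chemical exposure, 3 nM 6-alpha-fluorotestosterone co-added.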
# [9] = test system: frog Estrogen Receptor (ESR1), gene 398734; assay: ATG_frER1_XSP1: Attagene TRANS-FACTORIAL Multi-Species (XSP1) HepG2 Assay for frog Estrogen Receptor (ESR1) (AID 2283777)
# Procedure, shortened: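 Human hepatoma HepG2 cells carried transiently transfected multiplexed Gal4-driven reporters and were exposed to test chemicals for 24 hours. Transcripts were quantified by fluorescent RT-PCR with capillary electrophoresis, referenced to DMSO.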
# [10] = target: Peroxisome proliferator-activated receptor gamma (Homo sapiens) (UniProt P37231); assay: ATG_hPPARg_XSP1: Attagene TRANS-FACTORIAL Multi-Species (XSP1) HepG2 Assay for human Peroxisome Proliferator-activated Receptor gamma (PPARg) (AID 2283800)
# Procedure, shortened: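 HepG2 cells transiently transfected with GAL4-UAS reporter units carrying chimeric NR-Gal4 proteins; 3 nM 6-alpha-fluorotestosterone present. After 24 h dosing, reporter mRNA quantified by RT-PCR and capillary electrophoresis; gain of signal relative to DMSO.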
# [11] = target: mouse Peroxisome Proliferator-activated Receptor gamma (PPARg), Pparg (gene 19016) (UniProt P37238); assay: ATG_mPPARg_XSP1: Attagene TRANS-FACTORIAL Multi-Species (XSP1) HepG2 Assay for mouse Peroxisome Proliferator-activated Receptor gamma (PPARg) (AID 2283802)
# Procedure, shortened: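 HepG2 cells transiently transfected with GAL4-UAS reporter units driven by mouse PPARg–GAL4 chimera; 3 nM 6-alpha-fluorotestosterone present. After 24 h dosing, reporter mRNA quantified by RT-PCR, fluorescent labelling and capillary electrophoresis; gain of signal versus DMSO.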
# [12] = target: frog Thyroid hormone Receptor alpha (TRa), thra-a (gene 397942) (UniProt P15204); assay: ATG_frTRa_XSP1: Attagene TRANS-FACTORIAL Multi-Species (XSP1) HepG2 Assay for frog Thyroid hormone Receptor alpha (TRa) (AID 2283804)
# Procedure, shortened: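 HepG2 cells transiently transfected with frog TRa-GAL4 chimeric reporter units, dosed 24 hr with 3 nM 6-alpha-fluorotestosterone present; reporter mRNA quantified by RT-PCR, fluorescent labelling and capillary electrophoresis, gain of signal versus DMSO.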
# [13] = target: human Thyroid hormone Receptor alpha (TRa), THRA (gene 7067) (UniProt P10827); assay: ATG_hTRa_XSP1: Attagene TRANS-FACTORIAL Multi-Species (XSP1) HepG2 Assay for human Thyroid hormone Receptor alpha (TRa) (AID 2283805)
# Procedure, shortened: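 HepG2 cells transiently transfected with GAL4-UAS reporter units expressing chimeric NR-Gal4 proteins, dosed 24 hours with 3 nM 6-alpha-fluorotestosterone present. Reporter mRNA measured by RT-PCR and capillary electrophoresis; gain of signal fitted versus DMSO.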
# [14] = target: zebrafish Estrogen Receptor (ER1), esr1 (gene 259252) (UniProt P57717); assay: ATG_zfER1_XSP2: Attagene TRANS-FACTORIAL Multi-Species (XSP2) HepG2 Assay for zebrafish Estrogen Receptor (ER1) (AID 2283816)
# Procedure, shortened: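 HepG2 cells transiently transfected with a GAL4-UAS reporter and a chimeric zebrafish ER1-Gal4 construct, dosed 24 h. Reporter mRNA quantified by RT-PCR, labelling, HpaI digestion and capillary electrophoresis, relative to DMSO.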
# [15] = test system: zebrafish Estrogen Receptor (ER2a), gene 317734; assay: ATG_zfER2a_XSP2: Attagene TRANS-FACTORIAL Multi-Species (XSP2) HepG2 Assay for zebrafish Estrogen Receptor (ER2a) (AID 2283818);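 also: hits raise reporter mRNA so AC50 reflects activation of zebrafish ER2a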
# Procedure, shortened: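 HepG2 cells transiently transfected with GAL4-UAS reporter units and chimeric zebrafish ER2a-Gal4, exposed 24 h; medium contains 3 nM 6-alpha-fluorotestosterone and 1.5 nM norgestrel. Reporter mRNA quantified by RT-PCR, HpaI digestion, capillary electrophoresis; gain versus DMSO.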
# [16] = target: rat Monoamine Oxidase, MAO-B, Central (MAOBC), Maob (gene 25750) (UniProt P19643); assay: NVS_ENZ_rMAOBC: NovaScreen (NVS) Enzymatic Assay for rat Monoamine Oxidase, MAO-B, Central (MAOBC) (AID 2283238)
# Procedure, shortened: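 Compounds were first tested in duplicate at 25 uM against MAO-B from rat brain tissue; those passing the inhibition threshold were retested in concentration series up to 50 uM. Radiodetection by scintillation counting at 1.17 h, analysed against DMSO baseline.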
# [17] = target: Estrogen receptor beta (Homo sapiens) (UniProt Q92731); assay: OT_ER_ERbERb_1440: Odyssey Thera (OT) 24-hour HEK293T Protein-Complementation Assay for Estrogen Receptor-beta/-beta Homodimer (AID 2283380);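 also: fluorescence gain from ER beta LBD homodimer complementation read by laser scanning cytometry; scored as signal increase over DMSO baseline for both agonists and antagonists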
# Procedure, shortened: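 Fluorescence increase, nuclear for agonists or whole-cell for antagonists, relative to DMSO vehicle, quantified by laser scanning cytometer after fixation and Draq5 staining. Readout from 24 h treatment of HEK293T cells carrying complementation-paired ER beta LBD (aa 310-547).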
# [18] = target: guinea pig Leukotriene D4 Receptor (LTD4), CYSLTR1 (gene 100135514) (UniProt Q2NNR5); assay: NVS_GPCR_gLTD4: NovaScreen (NVS) G Protein-Coupled Receptor Assay for guinea pig Leukotriene D4 Receptor (LTD4) (AID 2283248)
# Procedure, shortened: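 Radioligand displacement on guinea pig lung membranes, 1 h incubation, filtration and scintillation counting; DMSO as negative control. Duplicate 25 uM primary screen, then singleton concentration-response up to 50 uM.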
# [19] = STM_H9_OrnithineISnorm_perc: Stemina devTOX quickPredict H9 human embryonic stem cell (hESC)-based Assay for Ornithine (ORN) Metabolite Biomarker, Normalized (AID 2283712; active = hit-call score of the fitted dose curve at least 0.9, where 1 is the maximum; inactive = score below 0.9;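 also: ornithine released into spent medium during last day measured by mass spectrometry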)
# Procedure, shortened: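 H9 human embryonic stem cells kept pluripotent receive test chemical over 72 h, refreshed daily by media exchange. Media from the closing 24 h is deproteinized and analysed by UPLC-HRMS on an amide column; ornithine signal is scaled to labelled standard and vehicle.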
# [20] = STM_H9_CystineISnorm_perc: Stemina devTOX quickPredict H9 human embryonic stem cell (hESC)-based Assay for Cystine (CYSS) Metabolite Biomarker, Normalized (AID 2283713; active = hit-call score of the fitted dose curve at least 0.9, where 1 is the maximum; inactive = score below 0.9)
# Procedure, shortened: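 H9 hESC, pluripotent; compound 72h, re-dosed q24h with medium change. Last-24h medium → 40% acetonitrile deproteinization → UPLC-HRMS. CYSS area / C13-CYSS standard, then % of 0.1% DMSO median.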
# Chain of Estrogen receptor beta (Homo sapiens) (Q92731 whole entry, looked up, the tested form may be a part): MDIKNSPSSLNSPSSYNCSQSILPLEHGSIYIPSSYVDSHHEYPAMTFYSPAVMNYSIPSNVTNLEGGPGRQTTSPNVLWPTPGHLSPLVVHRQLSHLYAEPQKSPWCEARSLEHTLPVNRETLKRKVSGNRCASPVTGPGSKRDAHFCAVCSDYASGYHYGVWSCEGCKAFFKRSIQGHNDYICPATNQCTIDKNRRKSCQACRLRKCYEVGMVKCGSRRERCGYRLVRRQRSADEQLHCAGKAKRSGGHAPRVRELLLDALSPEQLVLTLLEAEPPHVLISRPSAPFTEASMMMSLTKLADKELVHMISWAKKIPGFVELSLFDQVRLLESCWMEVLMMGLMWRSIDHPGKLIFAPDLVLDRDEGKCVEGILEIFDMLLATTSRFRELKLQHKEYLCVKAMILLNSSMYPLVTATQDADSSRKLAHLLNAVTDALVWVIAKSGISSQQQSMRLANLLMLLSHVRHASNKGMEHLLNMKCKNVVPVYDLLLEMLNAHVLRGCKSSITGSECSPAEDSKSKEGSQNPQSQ
# Chain of zebrafish Estrogen Receptor (ER1), esr1 (gene 259252) (P57717 whole entry, looked up, the tested form may be a part): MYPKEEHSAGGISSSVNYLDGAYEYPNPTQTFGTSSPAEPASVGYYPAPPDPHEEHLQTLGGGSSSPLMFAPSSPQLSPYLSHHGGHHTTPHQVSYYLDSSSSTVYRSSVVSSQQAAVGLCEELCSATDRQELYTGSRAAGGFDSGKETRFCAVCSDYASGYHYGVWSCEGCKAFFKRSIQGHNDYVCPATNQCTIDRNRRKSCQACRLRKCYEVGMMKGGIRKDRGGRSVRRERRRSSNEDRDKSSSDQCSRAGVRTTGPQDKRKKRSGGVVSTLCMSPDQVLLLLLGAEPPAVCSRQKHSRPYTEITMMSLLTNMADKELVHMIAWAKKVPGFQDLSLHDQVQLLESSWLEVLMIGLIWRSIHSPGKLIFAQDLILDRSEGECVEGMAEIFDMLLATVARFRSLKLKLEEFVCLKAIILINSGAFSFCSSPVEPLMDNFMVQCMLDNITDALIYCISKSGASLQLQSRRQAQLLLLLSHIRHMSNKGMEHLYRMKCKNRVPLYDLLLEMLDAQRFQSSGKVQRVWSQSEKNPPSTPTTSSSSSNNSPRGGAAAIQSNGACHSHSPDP
# Chain of zebrafish Estrogen Receptor (ESR1), esr1 (gene 259252) (P57717 whole entry, looked up, the tested form may be a part): as above
# Chain of Tyrosine-protein phosphatase non-receptor type 14 (Homo sapiens) (Q15678 whole entry, looked up): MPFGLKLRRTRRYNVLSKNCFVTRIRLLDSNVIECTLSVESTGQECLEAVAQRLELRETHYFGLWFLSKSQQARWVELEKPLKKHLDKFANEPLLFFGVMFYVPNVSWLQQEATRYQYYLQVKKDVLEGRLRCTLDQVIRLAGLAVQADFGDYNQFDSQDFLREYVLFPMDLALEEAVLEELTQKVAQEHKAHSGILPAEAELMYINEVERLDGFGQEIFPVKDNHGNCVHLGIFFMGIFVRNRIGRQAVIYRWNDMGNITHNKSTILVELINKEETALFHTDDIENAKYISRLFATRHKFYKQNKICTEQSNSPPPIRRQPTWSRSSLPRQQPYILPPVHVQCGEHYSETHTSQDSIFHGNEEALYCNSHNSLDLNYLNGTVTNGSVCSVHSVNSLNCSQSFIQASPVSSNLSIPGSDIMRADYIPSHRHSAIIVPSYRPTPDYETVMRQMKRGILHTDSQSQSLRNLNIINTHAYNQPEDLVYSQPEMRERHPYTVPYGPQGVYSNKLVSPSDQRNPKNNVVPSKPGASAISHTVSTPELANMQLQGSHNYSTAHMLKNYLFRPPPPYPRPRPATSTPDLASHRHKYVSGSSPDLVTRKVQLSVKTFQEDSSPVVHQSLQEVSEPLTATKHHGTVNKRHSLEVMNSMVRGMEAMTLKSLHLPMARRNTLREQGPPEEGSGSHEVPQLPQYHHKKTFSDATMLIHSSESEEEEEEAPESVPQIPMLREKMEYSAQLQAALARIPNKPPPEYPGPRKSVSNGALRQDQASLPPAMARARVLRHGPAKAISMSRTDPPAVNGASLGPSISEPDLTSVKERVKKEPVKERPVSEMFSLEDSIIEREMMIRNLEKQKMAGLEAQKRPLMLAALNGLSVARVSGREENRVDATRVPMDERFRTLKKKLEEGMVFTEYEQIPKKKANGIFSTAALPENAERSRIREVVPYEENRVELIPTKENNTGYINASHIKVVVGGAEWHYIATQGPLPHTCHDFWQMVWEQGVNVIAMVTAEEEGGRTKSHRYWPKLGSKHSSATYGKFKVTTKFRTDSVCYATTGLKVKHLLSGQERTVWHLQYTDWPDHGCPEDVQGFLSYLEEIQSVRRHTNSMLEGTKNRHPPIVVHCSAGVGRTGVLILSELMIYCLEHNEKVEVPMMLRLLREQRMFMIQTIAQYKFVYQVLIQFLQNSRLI
# Chain of rat Glutamate Metabotropic Receptor 5 (MGluR5), Grm5 (gene 24418) (P31424 whole entry, looked up): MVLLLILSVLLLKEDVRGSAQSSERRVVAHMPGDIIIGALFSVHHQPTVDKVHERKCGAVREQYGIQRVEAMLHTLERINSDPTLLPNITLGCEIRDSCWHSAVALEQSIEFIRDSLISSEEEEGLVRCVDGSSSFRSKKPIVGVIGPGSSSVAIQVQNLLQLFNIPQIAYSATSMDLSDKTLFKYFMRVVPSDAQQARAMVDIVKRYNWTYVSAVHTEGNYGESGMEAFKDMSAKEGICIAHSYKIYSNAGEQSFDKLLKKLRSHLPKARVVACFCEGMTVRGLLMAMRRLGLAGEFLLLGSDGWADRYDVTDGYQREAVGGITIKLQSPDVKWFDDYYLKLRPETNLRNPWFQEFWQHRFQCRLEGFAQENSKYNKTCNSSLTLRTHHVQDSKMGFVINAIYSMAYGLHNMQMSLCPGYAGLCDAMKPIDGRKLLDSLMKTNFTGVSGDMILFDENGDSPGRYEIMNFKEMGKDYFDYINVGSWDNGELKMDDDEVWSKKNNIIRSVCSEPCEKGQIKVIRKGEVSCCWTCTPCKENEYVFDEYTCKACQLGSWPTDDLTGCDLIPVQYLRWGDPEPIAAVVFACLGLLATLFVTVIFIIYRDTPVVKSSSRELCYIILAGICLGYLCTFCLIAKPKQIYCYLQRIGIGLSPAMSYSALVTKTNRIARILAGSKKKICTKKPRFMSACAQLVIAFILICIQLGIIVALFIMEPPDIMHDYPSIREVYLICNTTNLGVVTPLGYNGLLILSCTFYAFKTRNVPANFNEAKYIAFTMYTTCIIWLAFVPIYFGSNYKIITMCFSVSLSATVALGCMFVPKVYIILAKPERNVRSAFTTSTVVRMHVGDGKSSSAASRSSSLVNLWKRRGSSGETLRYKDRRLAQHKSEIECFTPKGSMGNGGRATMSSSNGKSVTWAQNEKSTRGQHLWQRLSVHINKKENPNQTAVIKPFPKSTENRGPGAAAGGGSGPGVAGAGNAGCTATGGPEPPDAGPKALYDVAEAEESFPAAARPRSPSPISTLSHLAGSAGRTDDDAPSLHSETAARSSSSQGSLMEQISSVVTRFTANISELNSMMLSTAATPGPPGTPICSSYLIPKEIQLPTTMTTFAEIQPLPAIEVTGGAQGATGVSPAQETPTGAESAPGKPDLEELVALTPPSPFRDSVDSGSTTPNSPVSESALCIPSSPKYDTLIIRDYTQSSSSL
# Chain of human Thyroid hormone Receptor alpha (TRa), THRA (gene 7067) (P10827 whole entry, looked up, the tested form may be a part): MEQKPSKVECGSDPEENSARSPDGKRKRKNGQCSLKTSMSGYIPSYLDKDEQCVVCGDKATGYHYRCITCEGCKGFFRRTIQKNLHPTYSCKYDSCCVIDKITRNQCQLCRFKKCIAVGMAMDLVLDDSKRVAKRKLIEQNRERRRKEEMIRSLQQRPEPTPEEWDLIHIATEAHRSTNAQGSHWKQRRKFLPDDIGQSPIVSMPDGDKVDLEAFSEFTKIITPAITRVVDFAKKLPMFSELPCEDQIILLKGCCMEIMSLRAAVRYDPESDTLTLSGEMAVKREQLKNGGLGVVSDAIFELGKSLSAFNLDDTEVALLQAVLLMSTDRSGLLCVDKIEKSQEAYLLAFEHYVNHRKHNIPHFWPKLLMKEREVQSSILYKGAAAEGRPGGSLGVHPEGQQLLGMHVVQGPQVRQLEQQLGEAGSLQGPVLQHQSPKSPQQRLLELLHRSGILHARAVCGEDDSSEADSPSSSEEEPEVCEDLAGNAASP
# Chain of human Phosphodiesterase 4A1 (PDE4A1), PDE4A (gene 5141) (P27815 whole entry, looked up): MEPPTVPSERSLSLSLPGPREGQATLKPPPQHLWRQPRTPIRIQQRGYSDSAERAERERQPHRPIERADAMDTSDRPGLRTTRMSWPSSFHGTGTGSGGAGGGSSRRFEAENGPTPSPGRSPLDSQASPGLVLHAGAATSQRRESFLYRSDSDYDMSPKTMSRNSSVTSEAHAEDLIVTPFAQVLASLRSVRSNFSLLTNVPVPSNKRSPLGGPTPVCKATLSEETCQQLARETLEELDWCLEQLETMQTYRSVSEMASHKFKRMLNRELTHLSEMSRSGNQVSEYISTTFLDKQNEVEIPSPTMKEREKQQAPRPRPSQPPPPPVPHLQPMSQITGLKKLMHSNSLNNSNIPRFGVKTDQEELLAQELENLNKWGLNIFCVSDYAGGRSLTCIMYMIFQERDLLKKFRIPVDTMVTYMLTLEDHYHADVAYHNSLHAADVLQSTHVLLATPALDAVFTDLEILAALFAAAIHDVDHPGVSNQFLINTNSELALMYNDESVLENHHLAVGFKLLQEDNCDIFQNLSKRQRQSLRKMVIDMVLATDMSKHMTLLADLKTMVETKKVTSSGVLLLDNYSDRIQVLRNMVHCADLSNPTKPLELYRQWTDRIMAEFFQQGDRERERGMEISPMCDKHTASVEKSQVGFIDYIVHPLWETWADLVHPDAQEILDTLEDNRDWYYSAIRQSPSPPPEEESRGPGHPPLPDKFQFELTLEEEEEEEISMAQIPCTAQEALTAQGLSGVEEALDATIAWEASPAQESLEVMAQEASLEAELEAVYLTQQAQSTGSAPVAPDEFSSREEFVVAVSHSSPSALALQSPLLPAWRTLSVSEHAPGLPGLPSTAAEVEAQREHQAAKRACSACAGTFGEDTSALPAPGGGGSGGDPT
smiles,measurement,setting,value
N#CCCCCC#N,outcome,[1],inactive
same,outcome,[2],inactive
same,outcome,[3],inactive
same,outcome,[4],inactive
same,outcome,[5],inactive
same,outcome,[6],inactive
same,outcome,[7],inactive
CC(C)(c1cc(Cl)c(O)c(Cl)c1)c1cc(Cl)c(O)c(Cl)c1,outcome,[8],inactive
same,outcome,[9],inactive
same,AC50,[10],2730 nM (active)
same,AC50,[11],2920 nM (active)
same,outcome,[12],inactive
same,outcome,[13],inactive
same,outcome,[14],inactive
same,AC50,[15],1620 nM (active)
CC(Cc1ccc(C(C)(C)C)cc1)CN1C[C@@H](C)O[C@@H](C)C1 (stereo not given in full),AC50,[16],14100 nM (active)
O=CNC(N1CCN(C(NC=O)C(Cl)(Cl)Cl)CC1)C(Cl)(Cl)Cl (stereo not given),outcome,[17],inactive
S=c1[nH]c2ccccc2[nH]1,outcome,[18],inactive
Cc1ccc(OP(=O)(Oc2ccc(C)cc2)Oc2ccc(C)cc2)cc1 (tested in a mixture with another compound),outcome,[19],inactive
same,AC50,[20],58400 nM (active)
